The nature of test [1]: inhibitors of TNFa-induced NFkB p65 translocation, primary screen, imaging, HUVEC, MLSMR starter and 10KST1 sets (AID 438;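 active means inhibition above 20% together with a positive visual image hit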;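 further: compound added about 3h40 before a 20 min TNFalpha stimulation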;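 on inhibition: signal is the nuclear over cytoplasmic p65 intensity ratio per well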). Particulars: HUVEC TNFa-induced p65 nuclear translocation; cell count: measured here: nuclei count (cytotoxicity indicator), at 2.08 µM; inhibition: at 2 µM, stronger effect = higher value, 0% TNFa-plus-vehicle, 100% no-TNFa wells.
Test [2] can be described thus: reduction of polyQ htt aggregates in cells – imaging, exon1htt(103Q)mCFP cells, high-content imaging, primary screen (AID 483;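 active means visual image review flags a hit and inhibition of aggregation exceeds 20%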;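 further: compound exposure lasted 3 days before fixation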;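 on nuclei count: percent of the per-plate median nuclei count of sample wells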). Conditions: exon1htt(103Q)mCFP cell line, aggregate imaging, at 2 µM; inhibition of aggregation: stronger effect = higher value; nuclei count: measured here: cell count, toxicity.
The nature of test [3]: endothelial E-selectin expression blockers – imaging, HUVEC, immunofluorescence, MLSMR starter and 10KST1 sets, primary screen (AID 487;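 active means visually confirmed hit in the image check and inhibition above 20%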;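 on inhibition: signal is fraction of cell area covered by stained E-selectin grains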;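 on nuclei count: 100% = median nuclei count of all wells on the same plate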). Particulars: HUVEC TNFalpha-induced E-selectin immunofluorescence imaging, at 2 µM; inhibition: stronger effect = higher value; nuclei count: measured here: cell number, toxicity.
The nature of test [4]: Primary imaging screen for DUSP6 inhibitors that restore phospho-Erk in transfected HeLa cells, chemical complementation (AID 609;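 active means compounds giving at least 50% inhibition in the cell-based MKP-3 phosphatase rescue imaging test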;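 on inhibition: phospho-Erk level distribution per well compared with pooled transfected vehicle control wells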). Particulars: HeLa MKP-3 transfected, phospho-Erk imaging KS statistic, at 10 µM, cells stimulated with TPA for 15 min.
Test [5] addresses Dual specificity protein phosphatase 6 (Homo sapiens) (UniProt Q16828). The description is as above. Particulars: HeLa MKP-3 transfected, phospho-Erk imaging KS statistic; at 10 µM; stronger effect = higher value; cells stimulated with TPA for 15 min.
Test [6] concerns the target Voltage-gated potassium channel subunit beta-2 (Rattus norvegicus) (UniProt P62483). The experiment in a line: inhibitors of rat Kvbeta2 reductase activity – biochemical, NADPH fluorescence, primary screen (AID 622;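 active means fluorescence slope higher than the sample average by over 3 SD, cut at about -0.22 in these data, passing the limit was not always enough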;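 further: slope of raw intensity against log time taken from 70 to 1610 s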). Particulars: recombinant KvBeta, 4-cyanobenzaldehyde reduction, at 10 µM, stronger effect = higher value.
The target is the same in test [7]. Put plainly: enhancers of rat Kvbeta2 NADPH turnover – biochemical, NADPH fluorescence, primary screen (AID 623;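 active means NADPH fluorescence slope more negative than the mean of all samples by about 3 SD, 99.7% confidence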;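 further: fluorescence intensity change per second fitted from 20 to 320 s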). Particulars: Recombinant KvBeta, NADPH fluorescence decrease slope, 10 min; at 10 µM; stronger effect = lower value.
Test [8] concerns the target Alpha-2C adrenergic receptor (Homo sapiens) (UniProt P18825). The experiment in a line: compounds altering alpha2C-coupled GIRK flux – cell-based, HEK293 alpha2C/GIRK1/2, thallium flux, primary screen (AID 624;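 active means fluorescence slope after compound addition differing from the mean of all screened samples at 99.7% confidence, in either direction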;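 further: slope of fluorescence ratio to pre-addition baseline per second over 15 to 24 s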). Particulars: thallium flux BTC fluorescence, at 10 µM, actives lie on both sides.
The nature of test [9]: inhibitors of larval lipid processing in zebrafish, primary screen, whole organism, PED6 fluorescence, gall bladder and intestine (AID 686;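 active means a full or partial loss of lipid-probe fluorescence in the fish gall bladder, intestine or both, judged by eye; inactive means no fluorescence loss, or compound toxic to the fish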;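 further: larvae 5 to 7 days old with five fish per well; signal comes from phospholipase A2 cleavage of quenched PED6 carried via bile; overnight exposure to compound and PED6 before scoring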). Conditions: Zebrafish larvae PED6 lipid processing, fluorescence scoring; screened at 20 µM (by protocol).
Test [10] is described as follows: loss of swimming-algae plug formation – whole organism, Chlamydomonas reinhardtii, WT vs cilia-less mutant, absorbance, 96-well, primary screen (AID 463189).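 Further: 0% = wild type cc124 cells in DMSO and 100% = ciliumless bld1 mutant cells.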 Particulars: Chlamydomonas reinhardtii gravitaxis, OD600 absorbance, 2 days; at 10 µM; stronger effect = higher value.
The nature of test [11]: blockers of RIG-like receptor reporter activation – cell-based, Sendai virus stimulus, luciferase, 10K MLSCN set, TLR/RLR signaling modifier project, primary screen (AID 602276;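 active means inhibition at or above 50% at 10 µM; inactive means inhibition below 50%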;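 further: firefly luciferase from ISG56 promoter only with Renilla not read in this screen; 0% = Sendai virus plus DMSO and 100% = medium plus DMSO without virus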). Conditions: HEK293 RL24 IRF3 luciferase reporter, at 10 µM, stronger effect = higher value. (In general: A reporter such as luciferase makes a cellular process visible.)
The nature of test [12]: TLR3 IRF3 reporter activation blockers – cell-based, poly I:C stimulus, luciferase, 10K MLSCN set, primary screen (AID 602277;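 active means inhibition of the reporter signal at or above 50%; inactive means inhibition below 50%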). Particulars: HEK293-TLR3 RL24 IRF3 luciferase reporter, at 10 µM, stronger effect = higher value.
[13] abbreviates: measured here: cell density z-score.
Setting [14] is: measured here: nuclear c-Myc green intensity z-score.
The mark [15] stands for this setting: measured here: nuclear pErk red intensity z-score, stronger effect = higher value.

Consider ten compounds from PubChem BioAssay.

Values joined by “and” are separate entries in the source; they are usually repeats but may differ in a detail not shown here. Equal values may be shown once. Active and inactive are the calls of the source.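 How the source made its calls, unless noted: active means inhibition at or above 50% relative to wild type and mutant plate controls; inactive means inhibition below 50%.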

Sequence of Dual specificity protein phosphatase 6 (Homo sapiens) (Q16828 whole entry, looked up): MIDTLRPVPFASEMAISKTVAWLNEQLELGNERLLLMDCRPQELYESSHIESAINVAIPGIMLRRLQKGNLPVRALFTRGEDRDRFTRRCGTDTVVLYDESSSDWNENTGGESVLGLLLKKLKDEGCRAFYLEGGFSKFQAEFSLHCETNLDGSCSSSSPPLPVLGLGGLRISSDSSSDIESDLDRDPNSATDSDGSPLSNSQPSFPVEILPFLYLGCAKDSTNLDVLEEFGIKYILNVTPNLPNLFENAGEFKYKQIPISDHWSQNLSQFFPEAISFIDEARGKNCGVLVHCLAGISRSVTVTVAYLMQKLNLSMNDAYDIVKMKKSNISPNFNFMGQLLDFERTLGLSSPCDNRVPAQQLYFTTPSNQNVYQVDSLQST
Sequence of Alpha-2C adrenergic receptor (Homo sapiens) (P18825 whole entry, looked up): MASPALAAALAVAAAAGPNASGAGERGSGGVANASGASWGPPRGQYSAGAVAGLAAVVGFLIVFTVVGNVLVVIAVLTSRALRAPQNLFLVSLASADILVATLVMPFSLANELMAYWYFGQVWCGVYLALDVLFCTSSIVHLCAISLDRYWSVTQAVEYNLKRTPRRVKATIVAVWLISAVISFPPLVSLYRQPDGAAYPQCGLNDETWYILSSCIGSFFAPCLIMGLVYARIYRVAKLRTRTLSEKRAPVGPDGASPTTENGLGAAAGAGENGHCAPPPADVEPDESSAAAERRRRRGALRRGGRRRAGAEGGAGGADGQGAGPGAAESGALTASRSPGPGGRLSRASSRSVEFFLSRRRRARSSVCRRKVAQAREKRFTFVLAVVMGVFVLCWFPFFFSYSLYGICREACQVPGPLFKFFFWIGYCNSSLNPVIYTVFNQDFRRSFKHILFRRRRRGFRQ
Sequence of Voltage-gated potassium channel subunit beta-2 (Rattus norvegicus) (P62483 whole entry, looked up): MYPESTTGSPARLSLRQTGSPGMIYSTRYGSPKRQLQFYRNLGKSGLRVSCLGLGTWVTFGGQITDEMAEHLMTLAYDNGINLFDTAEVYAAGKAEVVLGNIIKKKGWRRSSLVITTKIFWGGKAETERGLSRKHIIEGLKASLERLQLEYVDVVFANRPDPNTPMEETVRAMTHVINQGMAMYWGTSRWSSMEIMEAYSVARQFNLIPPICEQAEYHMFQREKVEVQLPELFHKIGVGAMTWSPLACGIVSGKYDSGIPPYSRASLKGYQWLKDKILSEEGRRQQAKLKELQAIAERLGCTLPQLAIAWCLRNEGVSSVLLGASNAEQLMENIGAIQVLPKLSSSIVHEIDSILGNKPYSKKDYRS

What is called inhibition is the relative decrease from the control value, in per cent. `Cc1cn([C@H]2C[C@H](N=[N+]=[N-])[C@@H](CO)O2)c(=O)[nH]c1=O`: the cell count in [1] was 663. For the same compound, the inhibition is -4% (inactive) in test [1]; -133% (inactive) in test [3]; -6.41% (inactive) in [5]; -6.84% (inactive) in test [10]; 17.8% (inactive) in [11]; 37% (inactive) in test [12]. The inhibition of aggregation in test [2] was 1.9% (inactive). For the same compound, the nuclei count came out at 102% in test [2] and 128% in [3]. The z-score is -0.406 in [4] (setting [13]), -0.912 in [4] (setting [14]) and 2.26 in test [4] (setting [15]). For the same compound, in [6], the fluorescence slope is -0.476 (inactive). In test [7], the NADPH fluorescence slope was 3.5e-07 (inactive). In addition, in [8], the slope was 0.00535 (inactive). The outcome in [9] was inactive.

For the compound `Nc1ccc2cn[nH]c2c1`, the cell count in test [1] stood at 616. Besides, the inhibition was 0.3% (inactive) in test [1]; -58.4% (inactive) in [3]; 5.79% (inactive) in test [5]; -10.8% (inactive) in test [10]; 3.56% (inactive) in test [11]; 33% (inactive) in test [12]. Further, in [2], the inhibition of aggregation was 9% (inactive). Further, the figures for the nuclei count in test [2] and in test [3] were 94.8% and 123%, respectively. For the same compound, the z-score in test [4] (setting [13]) was -0.59; in test [4] (setting [14]), 0.481; in test [4] (setting [15]), -0.693. The fluorescence slope in [6] is -0.531 (inactive). Also, in test [7], the NADPH fluorescence slope was -2.3e-05 (inactive). Also, the slope in [8] is 0.00412 (inactive). The compound was called inactive in test [9].

For `COc1ccc(NS(=O)(=O)c2ccc(N)cc2)nn1`, the cell count in test [1] amounted to 634. Also, the inhibition in [1] was -10.4% (inactive); in test [3], -67.7% (inactive); in test [5], 3.45% (inactive); in test [10], 15% (inactive); in test [11], 15.8% (inactive); in test [12] it was 27.8% (inactive). Moreover, the inhibition of aggregation in test [2] is -19.4% (inactive). Moreover, the nuclei count in test [2] came out at 99.2%; in test [3] it was 114%. Besides, the z-score in test [4] (setting [13]) is -2.14; in test [4] (setting [14]), -1.5; in test [4] (setting [15]), 2.96. Besides, the fluorescence slope in test [6] was -0.412 (inactive). Also, the NADPH fluorescence slope in [7] was 5.7e-06 (inactive). Besides, the slope in test [8] is 0.00455 (inactive). Besides, in [9], the compound was called inactive.

With `CCN(CC)CCOC(=O)C1(C2CCCCC2)CCCCC1`, the cell count in [1] came out at 520. Also, the inhibition is -11.3% (inactive) in test [1]; -57.3% (inactive) in test [3]; -6.41% (inactive) in test [5]; -2.13% (inactive) and -31% (inactive) in test [10]; 10.2% (inactive) in test [11]; 38.4% (inactive) in test [12]. For the same compound, the inhibition of aggregation in test [2] is 17.1% (inactive). The nuclei count in test [2] worked out at 96%; in test [3] it was 118%. In addition, the z-score was -0.235 in test [4] (setting [13]), -0.682 in test [4] (setting [14]) and 1.64 in test [4] (setting [15]). In addition, in test [6], the fluorescence slope is -0.494 (inactive). For the same compound, the NADPH fluorescence slope in test [7] was -5.1e-05 (inactive). The slope in test [8] is 0.00415 (inactive). Besides, the compound was called inactive in test [9].

On to `CCCCOc1ccc(C(=O)CCN2CCCCC2)cc1`, for which the cell count in test [1] stood at 591. Further, the inhibition in test [1] is -10.4% (inactive); in test [3] it was -91.6% (inactive); in test [5], 7.39% (inactive); in test [10], 61.3% (active); in [11], 4.68% (inactive); in [12], 21.9% (inactive). For the same compound, the inhibition of aggregation in test [2] is 4.2% (inactive). Besides, the nuclei count in [2] was 92.4%; in [3] it was 114%. In addition, the z-score in test [4] (setting [13]) was 0.144; in [4] (setting [14]), -0.213; in test [4] (setting [15]), -1.06. Moreover, in [6], the fluorescence slope was -0.421 (inactive). The NADPH fluorescence slope in [7] is -5.1e-05 (inactive). Besides, the slope in test [8] is 0.00405 (inactive). In test [9], the compound was called inactive.

As to `CSc1ccc2c(c1)N(CCC1CCCCN1C)c1ccccc1S2` (stereo not given), the cell count in test [1] was 643. Further, the inhibition in [1] is -2.7% (inactive); in test [3] it was -54.8% (inactive); in test [5], -4.44% (inactive); in [10], 77.2% (active) and 160% (active); in [11], 32% (inactive); in test [12] it was 30% (inactive). Moreover, the inhibition of aggregation in test [2] is 4.7% (inactive). For the same compound, the values for the nuclei count in [2] and in test [3] were 89.1% and 119%, respectively. The results for the z-score in test [4] (setting [13]), in test [4] (setting [14]) and in [4] (setting [15]) were 0.315, 3.44 and 1.46, respectively. For the same compound, in test [6], the fluorescence slope was -0.555 (inactive). Further, the NADPH fluorescence slope in test [7] was -5.2e-05 (inactive). Besides, the slope in test [8] is 0.00348 (inactive). The result in test [9] was inactive.

As to `Cc1cccc(OCC(=O)N2CCC(N3CCCCCC3)CC2)c1`, the cell count in test [1] was found to be 395. In addition, the inhibition in [1] was -7.8% (inactive); in [3], -247% (inactive); in [5], 5.57% (inactive); in test [10] it was 17.1% (inactive); in [11] it was -0.464% (inactive); in test [12], 3.84% (inactive). Further, the inhibition of aggregation in test [2] was 17.2% (inactive). The nuclei count in test [2] came to 97.5%; in [3], 128%. The results for the z-score in test [4] (setting [13]), in [4] (setting [14]) and in test [4] (setting [15]) were 1.59, 1.35 and -0.179, respectively. The fluorescence slope in test [6] was -0.384 (inactive). In addition, the NADPH fluorescence slope in test [7] was -4.7e-05 (inactive). Further, the slope in [8] was 0.00464 (inactive). Moreover, the compound was called inactive in test [9].

Turning to `O=C(O)c1ccccc1Nc1cccc(C(F)(F)F)c1`, in [1], the cell count was 626. The inhibition was 3.3% (inactive) in [1]; -44.4% (inactive) in test [3]; 23.4% (inactive) in [5]; -7.16% (inactive) in test [10]; 5.42% (inactive) in test [11]; 28.4% (inactive) in [12]. Further, the inhibition of aggregation in [2] was -7.4% (inactive). The values for the nuclei count in test [2] and in test [3] were 99.3% and 131%, respectively. Besides, the results for the z-score in test [4] (setting [13]), in test [4] (setting [14]) and in test [4] (setting [15]) were 0.0659, 0.639 and -1.06, respectively. In test [6], the fluorescence slope was -0.455 (inactive). For the same compound, the NADPH fluorescence slope in [7] is -3.9e-05 (inactive). The slope in test [8] is 0.00472 (inactive). Moreover, in test [9], the compound was called inactive.

For the compound `C(=C\c1ccccc1)/CN1CCN(C(c2ccccc2)c2ccccc2)CC1`, the cell count in [1] came to 635. Moreover, the inhibition in test [1] is -9.5% (inactive); in [3] it was -95.1% (inactive); in test [5], 11.3% (inactive); in [10] it was 126% (active) and 125% (active); in test [11], 9.39% (inactive); in [12] it was 26.9% (inactive). Further, in test [2], the inhibition of aggregation is -21.5% (inactive). In addition, the nuclei count in test [2] turned out to be 107%; in [3], 131%. Moreover, the z-score in test [4] (setting [13]) was 0.835; in test [4] (setting [14]) it was -0.254; in test [4] (setting [15]) it was 0.957. Moreover, the fluorescence slope in [6] is -0.448 (inactive). Also, the NADPH fluorescence slope in [7] is -6.1e-05 (inactive). In test [8], the slope is 0.00492 (inactive). For the same compound, the compound was classed as inactive in test [9].

Turning to `C[C@H](CCC(=O)O)[C@H]1CC[C@H]2[C@@H]3C(=O)C[C@@H]4CC(=O)CC[C@]4(C)[C@H]3CC(=O)[C@]12C`, in test [1], the cell count stood at 606. Besides, the inhibition was -9.6% (inactive) in test [1]; -37.7% (inactive) in test [3]; 3.45% (inactive) in test [5]; 9.63% (inactive) in test [10]; 14.6% (inactive) in [11]; 33.2% (inactive) in test [12]. In addition, in test [2], the inhibition of aggregation was 5.8% (inactive). The nuclei count in test [2] came out at 102%; in test [3] it was 138%. Moreover, the values for the z-score in test [4] (setting [13]), in test [4] (setting [14]) and in test [4] (setting [15]) were -0.246, -0.125 and -0.32, respectively. Further, the fluorescence slope in test [6] is -0.45 (inactive). In addition, the NADPH fluorescence slope in test [7] is 5.4e-06 (inactive). Further, the slope in test [8] is 0.00499 (inactive). Moreover, the compound was classed as inactive in [9].
